# Measured values as given in the supplement of paper PMC8728848.
# The full list was thinned out, with the strongest signals kept by preference.
# Tests used:
# Assay in all cases: glycan array binding signal (z-score within array); higher = stronger binding
# Conditions in all cases: glycan notation: IUPAC condensed, linker removed
# [1] = molecular target: Fuc(a1-2)Gal(b1-4)GlcNAc
# How it was run: (§1)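 The binding signal is a Z-score computed within each array and averaged over linkers. Arrays of the same protein sequence at different concentrations or buffers were also averaged together. Data originate from 3228 arrays in the Consortium for Functional Glycomics database, kept only where the protein sequence was available.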
# [2] = molecular target: Fuc(a1-2)Gal(b1-4)GlcNAc(b1-3)Gal(b1-4)GlcNAc(b1-3)Gal(b1-4)GlcNAc
# How it was run: as §1
# [3] = molecular target: Fuc(a1-2)[Gal(a1-3)]Gal
# How it was run: as §1
# [4] = molecular target: Gal(a1-3)Gal(b1-4)GlcNAc
# How it was run: as §1
# [5] = molecular target: Gal(a1-3)[Gal(a1-4)]Gal(b1-4)GlcNAc
# How it was run: as §1
# [6] = molecular target: Gal(b1-4)GlcNAc(b1-6)GalNAc
# How it was run: as §1
# [7] = molecular target: Gal3S(b1-4)Glc
# How it was run: as §1
# [8] = molecular target: Gal4S(b1-4)GlcNAc
# How it was run: as §1
# [9] = molecular target: Gal6S(b1-4)Glc
# How it was run: as §1
# [10] = molecular target: GlcNAc(b1-3)[GlcNAc(b1-6)]GlcNAc(b1-4)GlcNAc
# How it was run: as §1
# [11] = molecular target: Man(a1-2)Man(a1-2)Man(a1-6)[Man(a1-3)]Man
# How it was run: as §1
# [12] = molecular target: Neu5Ac(a2-3)Gal(b1-4)GlcNAc(b1-3)Gal(b1-4)GlcNAc(b1-3)Gal(b1-4)GlcNAc
# How it was run: as §1
# [13] = molecular target: Neu5Ac(a2-3)Gal(b1-4)[Fuc(a1-3)]GlcNAc
# How it was run: as §1
binder,measurement,setting,value
"RegIIIalpha (Mus musculus), O09037 (protein) MLPHLVLNSISWMLLSCLLFVFQVQGEDFQKEVPSPRTSCPMGYKAYRSHCYALVMTPKSWFQADLVCQKRPSGHLVSILSGGEASFVSSLVNGRVDNYQDIWIGLHDPTMGQQPNGGGWEWSNSDVLNYLNWDGDPSSTVNRGHCGSLTASSGFLKWGDYYCDGTLPFVCKFKQ",glycan array binding signal (z-score),[1],-0.094
same,glycan array binding signal (z-score),[2],0.048
same,glycan array binding signal (z-score),[3],-0.098
same,glycan array binding signal (z-score),[4],-0.089
same,glycan array binding signal (z-score),[5],0.002
same,glycan array binding signal (z-score),[6],-0.096
same,glycan array binding signal (z-score),[7],-0.096
same,glycan array binding signal (z-score),[8],0.116
same,glycan array binding signal (z-score),[9],-0.072
same,glycan array binding signal (z-score),[10],-0.081
same,glycan array binding signal (z-score),[11],-0.092
same,glycan array binding signal (z-score),[12],0.002
same,glycan array binding signal (z-score),[13],-0.054
